Bioassay records: PubChem BioAssay, The Scripps Research Institute Molecular Screening Center
MITF primary – MITF inhibitors, primary screen, biochemical, AlphaScreen, human; AlphaScreen MITF homodimerization, bead proximity signal; AID 1259374, 2018; 650,000 tested, 0.91% active; inhibition, % at 2.6 µM; Microphthalmia-associated transcription factor (Homo sapiens), O75030; in the data active = inhibition above about 50%
Target sequence (O75030 whole entry, looked up): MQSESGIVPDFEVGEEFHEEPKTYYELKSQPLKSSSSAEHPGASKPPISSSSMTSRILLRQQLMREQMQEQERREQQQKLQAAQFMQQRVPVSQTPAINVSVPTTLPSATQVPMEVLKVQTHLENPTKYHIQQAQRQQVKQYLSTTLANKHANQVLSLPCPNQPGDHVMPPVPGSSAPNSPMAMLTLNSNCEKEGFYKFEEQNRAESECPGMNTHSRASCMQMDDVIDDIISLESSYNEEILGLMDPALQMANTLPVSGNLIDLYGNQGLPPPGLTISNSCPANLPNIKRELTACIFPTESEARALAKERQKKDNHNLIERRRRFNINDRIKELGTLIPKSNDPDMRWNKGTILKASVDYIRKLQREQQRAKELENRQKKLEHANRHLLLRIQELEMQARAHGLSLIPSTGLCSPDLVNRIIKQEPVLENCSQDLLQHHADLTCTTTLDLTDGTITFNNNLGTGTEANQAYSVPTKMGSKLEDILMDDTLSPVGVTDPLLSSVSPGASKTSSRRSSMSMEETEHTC
GPR151 activ – activators of human GPR151, primary screen, cell-based, PathHunter beta-arrestin, luminescence; G-protein coupled receptor 151 (Homo sapiens), Q8TDV0; PathHunter beta-arrestin GPR151 cells; activation, % at 11.2 µM; 650,000 tested, 1% active; in the data active = activation above about 4.9%
FBW7 activator – FBW7 E3 ligase activators, primary screen, biochemical, AlphaScreen, human. F-box/WD repeat-containing protein 7 (Homo sapiens), Q969H0. AlphaScreen FBW7–phospho-cyclin E peptide binding, activator screen. normalized activity (activation), % at 26.1 µM. 650,000 tested, 0.13% active. AID 1259310, 2017; in the data active = normalized activity above about 1.9%;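 also: purified mutant Fbw7 with reduced substrate affinity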
TEAD-YAP block – TEAD-YAP interaction inhibition, primary screen, TEAD-YAP interaction inhibitor project, luminescence, HEK-TIYL cells. TEAD-Gal4/YAP UAS-luciferase luminescence. inhibition, % at 9.12 µM. 640,000 tested, 1.4% active. AID 1259422, 2018; in the data active = inhibition above about 32%
Numbers stand for hits; – = inactive; · = no result given. Compounds with a hit are over-represented: about 3.5% of the library has one in this group of screens.

SMILES | MITF primary | GPR151 activ | FBW7 activator | TEAD-YAP block
CCOc1cc(S(=O)(=O)Nc2cc(C)ccn2)ccc1Cl | – | – | – | –
COc1cc(/C=N/Nc2nc3c(c(=O)[nH]c(=O)n3C)n2CC(C)O)ccc1O (stereo unspecified) | – | – | – | –
Cn1c(=O)c2c(nc(-n3ccnc3)n2Cc2ccc(Cl)cc2Cl)n(C)c1=O | – | – | 1.9 | –
O=C(O)C1CSC(c2ccc(-c3ccc(Cl)c([N+](=O)[O-])c3)o2)N1 (stereo unspecified) | – | – | – | –
COc1ccc(CCNc2cc(-c3csc4ccccc34)nc(N)n2)cc1 | – | – | – | 57
COc1ccc(Nc2c3c(nc4ccccc24)CCC3)cc1 | – | – | – | –
NC(=O)c1sc2nc3c(cc2c1N)CCCCC3 | – | – | – | 67.7
CCc1ccc(OCC(=O)NCc2cccs2)cc1 | – | – | – | –
COc1ccc2cc(-c3nc(-c4ccccc4)no3)c(=O)oc2c1 | – | – | – | 59
Cc1cccc(-c2nnn(CC(=O)NC(C)(C)C)n2)c1 | – | – | – | –
O=Cc1ccccc1Nc1cc(NC(=O)Cc2ccc3c(c2)OCO3)ncc1Cl | – | – | – | 57
COc1ccccc1/C=N/NC(=O)c1ccccn1 | – | – | – | –
O=C(NC1CCN(Cc2ccccc2)CC1)c1cnc(NC2CCN(Cc3ccccc3)CC2)s1 | – | – | – | –
Cc1ncn(-c2ccc(Nc3ncc4cccc(-c5cccc(N6CCOCC6)c5)c4n3)cc2)n1 | – | – | – | 39
Cc1ccc(S(=O)(=O)N2CCN(c3nnnn3-c3ccccc3)CC2)cc1 | – | – | – | –
CCCCCc1c2c(C)c(C(=O)OCC)nc-2cc2n1CC(C)=C2C | – | – | – | 41
N#Cc1cc2cc3c(cc2nc1SCC(=O)NCc1cccs1)OCCO3 | – | – | – | 46.4
CC(=O)Oc1cccc2ccc(/C=C/c3ccc4c(c3)OCO4)nc12 | – | – | – | 78.3
CC(C)NC(=O)CSc1ncnc2sc3c(c12)CCC3 | – | – | – | –
O=C(Nc1ccccc1Br)c1cc([N+](=O)[O-])ccc1N1CCOCC1 | – | – | – | 49.6
O=C(CC12CC3CC(CC(C3)C1)C2)N1CCN(c2ccc([N+](=O)[O-])cc2)CC1 | – | – | – | –
Cc1nc(NC(=O)c2ccco2)ccc1I | – | – | – | 38.5
Cc1cc2nc(-c3cccnc3SCC(=O)NCc3ccco3)[nH]c2cc1C | – | – | – | 37
c1ccc(COc2ccc(OCCCCn3cncn3)cc2)cc1 | – | – | – | –
COc1ccccc1/C=N/NC(=S)Nc1ccccc1OC | – | – | – | 46.1
SMILES | MITF primary | GPR151 activ | FBW7 activator | TEAD-YAP block
C=CCNC(=O)c1c(-c2ccccc2)nc2cc(C)ccn12 | – | – | 1.9 | –
Cc1ccc(OC(=O)c2nc(S(C)(=O)=O)ncc2Cl)cc1C | – | – | – | 47.9
Cc1ccc(-c2n[nH]c3c2C(c2ccccc2F)N(c2ccccc2)C3=O)cc1 (stereo unspecified) | – | – | – | 47.8
C=CCC1S/C(=N\N=C\c2cccc([N+](=O)[O-])c2)NC1=O (stereo unspecified) | – | – | 2.3 | –
COc1ccc(NC(=O)c2cc3cccc(OC)c3oc2=O)cc1 | – | – | – | –
CN1CCN(c2cc(-c3ccc(F)cc3)nc(-c3ccncc3)n2)CC1 | – | – | – | –
COc1cccc(-c2cc(=O)c3cc(OC)ccc3o2)c1 | – | – | – | 70
O=C(CSc1nc2ccccc2[nH]1)Nc1ccc(Cl)cc1 | – | – | – | –
Cc1cc(C)cc(C(=O)Nc2c3c(nn2-c2ccc(F)cc2)CSC3)c1 | – | – | – | –
CC1CCCCN1Cc1cc(Cl)c2cccnc2c1O (stereo unspecified) | – | – | – | 72.8
O=C(Nc1ncc(Cc2ccc(F)cc2)s1)c1ccc(Br)cc1 | – | – | – | 37.8
O=C(Nc1ccc(N2CCOCC2)cc1)c1cc([N+](=O)[O-])ccc1Cl | – | – | – | 35.4
Cc1nc(SCc2ccc(Cl)c(Cl)c2)n[nH]1 | – | – | – | –
CCOCCn1c2c(c3ccccc31)=NC1C=CC=CC1N=2 (stereo unspecified) | – | – | 2.7 | –
CS(=O)(=O)c1cc(-c2ccnc(Nc3ccc(-n4cnc(-c5ccccn5)n4)cc3)n2)cc(N2CCOCC2)c1 | – | – | – | 89
COc1ccc(CC(=O)Nc2ccc(OCC(=O)O)cc2)cc1 | – | – | – | –
COc1ccc(-c2nc(C(N)=O)c3[nH]c(=O)n(-c4ccc(F)cc4)c3n2)cc1O | – | – | – | 54
CC1=NOC(=O)/C1=C/c1ccccc1O | 55 | – | – | –
O=C(NCc1cccnc1)c1ccnc(Nc2nccc3ccccc23)c1 | – | – | – | –
COCCn1c(C)cc(C(=O)COC(=O)c2ccccc2Br)c1C | – | – | – | 82
CCCn1c(=O)c2c(nc3n(-c4ccccc4C)c(C)cn23)n(C)c1=O | – | – | – | –
CCOc1ccccc1-c1cc(C(=O)N/N=C(/C)c2ccccc2)[nH]n1 | – | – | – | 50
O=C(c1cccc(F)c1)N1CCN=C1SCc1cccc([N+](=O)[O-])c1 | – | – | – | –
COc1ccc(-c2cn3ccccc3n2)cc1Br | – | – | – | –
COc1ccc([N+](=O)[O-])cc1/C=C1/C(=O)NC(=O)N(c2ccc(C(C)C)cc2)C1=O | – | – | – | –
SMILES | MITF primary | GPR151 activ | FBW7 activator | TEAD-YAP block
Cc1ccccc1C(=O)N/N=C/c1cccc(O)c1O | – | – | – | 58.6
Nc1c(N=Nc2ccc(-c3ccc(N=Nc4cc(S(=O)(=O)O)c5ccccc5c4N)cc3)cc2)cc(S(=O)(=O)O)c2ccccc12 | – | – | – | –
CCCC(=O)NC(C)C(c1cccs1)N1CCN(c2ccc(OC)cc2)CC1 (stereo unspecified) | – | – | – | –
COc1ccc(CNS(=O)(=O)c2ccc(Cl)c(OC)c2)cc1 | – | – | – | –
O=C(NC1CCCCC1)/C(=N\O)c1ccccc1 | – | – | – | –
COCCCNC(=O)CSc1c2c(nc3ccccc13)CCCC2 | – | – | – | –
COc1cccc(/C=N/NC(=S)Nc2cccc(C(=O)O)c2)c1O | 111.7 | – | – | 60.5
CN1CCN(c2ccc(-c3cccc(C(=O)NCc4nc5ccccc5[nH]4)n3)cc2)CC1 | – | – | – | 49
O=C(O)CNC(=O)c1ccc2ccccc2c1 | – | – | – | –
Cc1ccc(OCCN2CCOCC2)c([N+](=O)[O-])c1 | – | – | – | –
COc1ccccc1Oc1ccc(S(=O)(=O)Nc2ccc3c(c2)OCCO3)cc1 | – | – | – | 44.3
COc1ccccc1NC(=O)Cn1cnc2sc(C(=O)N3CCN(c4ccccc4OC)CC3)c(C)c2c1=O | – | – | 2.1 | –
